Potency and affinity values are given separately. Activity calls are given as the source filed them.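 The calls were made as follows: active = signal falls with a fitted half-maximal dose at most twice the top dose, in every run; inconclusive = steady partial drop, poor fit, or runs disagree; inactive = flat, rising or too weak in every run.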
Test: inhibitors of control Renilla luciferase reporter, dose response, counter-screen for Shn3 3'UTR targeting project, Clone20-Shn3RL cells, dual-Glo, cherry-pick, set 2 (AID 720724)

Row | SMILES | outcome
1 | CCc1ccccc1NC(=O)COC(=O)c1c(C)nsc1NC | inactive
2 | COc1ccc(-n2ncc3c(N4CCCCC4)ncnc32)cc1 | inactive
3 | CCn1c(CNC(=O)c2cc(OC)c(OC)c(OC)c2)cc2cc(C)ccc21 | inactive
4 | COc1ccc(CC(=O)Nc2ccncc2Cl)cc1 | inactive
5 | Cc1ccc(CNC(=O)c2cc3c(C)nc4ccccc4c3o2)cc1 | inactive
6 | COc1ccccc1NS(=O)(=O)c1cc(NC(=O)c2ccc(Cl)nc2)ccc1Cl | inactive
7 | CC(C)(C)C(=O)Nc1cc2nn(-c3ccccc3)nc2cc1Cl | inactive
8 | O=C(NCCc1ccccc1)c1ccc2c(c1)OCCCO2 | inactive
9 | COc1ccc(C(=O)Nc2nc3ccccc3s2)c(OC)c1 | inactive
10 | O=C(CN1C(=O)c2ccccc2S1(=O)=O)c1ccc(Cl)cc1Cl | inactive
11 | COc1ccccc1N1CCN(c2ncc(C(=O)N3CCN(c4cccc(Cl)c4)CC3)c3ccccc23)CC1 | inactive
12 | COc1ccc(OCc2cccc(C(=O)O)c2)cc1 | inactive
13 | O=C(c1cc(COc2ccc3ncccc3c2)on1)N1CCCCCC1 | inactive
14 | Cc1ccccc1OCCOC(=O)c1cc(S(=O)(=O)N2CCCCC2)ccc1N1CCOCC1 | inactive
15 | Cn1nc(CC(=O)Nc2ccc3c(c2)OCCO3)c2ccccc2c1=O | inactive
16 | CCN(CC)Cc1c(O)ccc2c1O/C(=C\C=C\c1ccccc1)C2=O | inactive
17 | Cc1ccc(C(=O)Nc2cnc3ccccc3c2)cc1 | inactive
18 | CCOC(=O)C1CCCN(S(=O)(=O)c2ccc(S(=O)(=O)N3CCCC3)cc2)C1 (stereo not given) | inactive

Row | SMILES | outcome
19 | Cc1ccc2c(c1)nnn2C1CCN(S(=O)(=O)c2ccc(C(=O)N3C(C)CCCC3C)cc2)CC1 (stereo not given) | inactive
20 | CCOC(=O)N1CCN(c2ccc(S(=O)(=O)N(Cc3ccccc3)Cc3ccccc3)cn2)CC1 | inactive
21 | O=C(Nc1ccc(N2CCOCC2)cc1)c1ccc(Cl)c(S(=O)(=O)N2CCCC2)c1 | inactive
22 | Fc1ccc(-n2nnnc2-c2cnc(-c3cccs3)nc2C(F)(F)F)cc1 | inactive
23 | O=C(CSc1nnc(-c2cccnc2)s1)Nc1ccnc2ccccc12 | inactive
24 | CC(=O)Nc1ccc(OCC(=O)Nc2ccc(Cl)c(S(=O)(=O)N3CCOCC3)c2)cc1 | inactive
25 | Cc1onc(-c2ccccc2Cl)c1C(=O)N(C)C1CCCCC1 | inactive
26 | Cc1cccc(CSc2cccc3cccnc23)c1 | inactive
27 | COc1ccc(CNC(=O)C(C)n2ccc3cc(S(=O)(=O)N4CCCCCC4)ccc32)cc1 (stereo not given) | inactive
28 | COc1cccc(-n2c(C)nc3c(cnn3-c3ccc(Cl)cc3)c2=O)c1 | inactive
29 | O=C(COC(=O)c1n[nH]c2ccccc12)Nc1ccc(S(=O)(=O)N2CCCC2)cc1 | inactive
30 | O=C(Nc1ccc(Cl)cc1)c1cc(S(=O)(=O)N2CCOCC2)cs1 | inactive
31 | CCOC(=O)Cn1c(S(=O)(=O)Cc2ccccc2Cl)nc(-c2ccccc2)c1-c1ccccc1 | inactive
32 | c1ccc(-c2noc(-c3ccc4ccccc4c3)n2)nc1 | inactive
33 | CCN(CC)S(=O)(=O)c1ccc(S(=O)(=O)Nc2c(C)nn(C)c2C)cc1 | inactive
34 | COc1ccc(NS(=O)(=O)c2ccc(OC)c(N(C)S(=O)(=O)c3ccc(Cl)cc3)c2)cc1 | inactive
35 | CCn1c(C)cc(C(=O)COC(=O)c2ccccc2[N+](=O)[O-])c1C | inactive

— PubChem BioAssay AID720724 (Broad Institute, 2013)
